Screening results: PubChem BioAssay, National Center for Advancing Translational Sciences (NCATS)
The list is not random: actives were taken first. Their share in the collection is about 1.3%.
TRPML1 agonist = qHTS for Agonists of the Human Mucolipin Transient Receptor Potential 1 (TRPML1); Mucolipin-1 (Homo sapiens), Q9GZU1; TRPML1-expressing cells, Ca2+ dye fluorescence, FDSS; activation, % (test concentration not listed); hit rate 0.12% among 410,000; AID 624414, 2012; in the data active = activation above about 50%; inconclusive = mostly about 30% to 49%; also: 0% is about no effect
Target sequence (Q9GZU1 whole entry, looked up): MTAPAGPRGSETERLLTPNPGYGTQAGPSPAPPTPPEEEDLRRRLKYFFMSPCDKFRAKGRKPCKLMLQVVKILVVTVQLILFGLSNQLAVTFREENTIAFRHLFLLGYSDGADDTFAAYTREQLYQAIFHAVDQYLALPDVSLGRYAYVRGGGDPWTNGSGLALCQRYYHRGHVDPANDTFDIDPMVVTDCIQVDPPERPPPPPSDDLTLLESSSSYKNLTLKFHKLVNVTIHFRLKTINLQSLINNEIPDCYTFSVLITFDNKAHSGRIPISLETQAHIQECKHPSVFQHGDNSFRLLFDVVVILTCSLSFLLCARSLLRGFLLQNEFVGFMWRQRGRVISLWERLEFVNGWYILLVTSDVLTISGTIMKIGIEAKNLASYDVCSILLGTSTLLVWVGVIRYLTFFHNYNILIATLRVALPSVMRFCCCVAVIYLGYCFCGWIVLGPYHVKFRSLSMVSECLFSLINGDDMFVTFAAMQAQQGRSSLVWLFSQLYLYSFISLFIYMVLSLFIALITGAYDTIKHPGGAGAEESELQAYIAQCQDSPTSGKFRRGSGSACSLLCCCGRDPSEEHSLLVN
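Calcium fluorescence on an FDSS kinetic reader gave the read-out. Tet-induced TRPML1-DL cells were plated overnight, dye-loaded (Ca8 with quencher, 45-90 min, room temperature, dark), then read 110 s after compound addition, and again 110 s after 4uM final 54-4 (EC80).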
TRPML1 blocker = qHTS for Inhibitors of the Human Mucolipin Transient Receptor Potential 1 (TRPML1); TRPML1-inducible cells, Ca2+ dye fluorescence, FDSS; hits give low values; inhibition of EC80 agonist-evoked calcium signal; activity change, negative = inhibition, % (test concentration not listed); hit rate 0.02% among 390,000; AID 624415, 2012; in the data active = activity change below about -50%; inconclusive = between about -30% and that limit;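 also: stimulus is agonist 54-4 at its EC80 concentration; % is scaled to controls: 0 for no effect and ±100 for the full control effect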
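TRPML1-DL cells, Tet-induced overnight (~16 h, 37 °C) at 1,500 cells/well, were loaded with Ca8 no-wash dye plus quencher for 45-90 min at room temperature. Compounds were pinned during FDSS kinetic reading; agonist 54-4 at EC80 (4 uM final) then added.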
Vif-APOBEC3F blk = qHTS for Inhibitors of Vif-A3F Interactions: qHTS; HeLa A3F-eYFP + Vif (tagged APOBEC3F with the HIV-1 protein that degrades it), YFP fluorescence increase; Potency, µM (titrated, usually from 46.1 µM), inactives show top-dose activity, negative = active; hit rate 0.2% among 390,000; also: potency is read from the fitted curve at half-maximal effect; % of control where 0% means no effect; nearly all actives have a fitted effect of over 65% in size
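HeLa cells stably expressing Vif plus C-terminally eYFP-tagged A3F were seeded, incubated overnight at 37 deg C, dosed with compound, incubated overnight again at 37 deg C. Yellow fluorescence (Ex 488/Em 500-530) reported blocked Vif-mediated A3F-eYFP degradation.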
Vif-APOBEC3G blk = qHTS for Inhibitors of Vif-A3G Interactions: qHTS; DNA dC->dU-editing enzyme APOBEC-3G (Homo sapiens), Q9HC16; HeLa A3G-eYFP + Vif (tagged APOBEC3G with the HIV-1 protein that degrades it), YFP fluorescence, overnight; Potency, µM (titrated, usually from 46.1 µM), inactives show at the top dose activity, negative = active, hits mostly inhibitors; hit rate 0.076% among 410,000; AID 602310, 2012; also: potency is read from the fitted curve at half-maximal effect; % is scaled to controls: 0 for no effect and ±100 for the full control effect; nearly all actives have a fitted effect of over 60% in size
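Read-out is eYFP fluorescence (Ex 488/Em 500-530) from Vif-expressing HeLa A3G-eYFP cells; more signal means A3G escaped Vif-mediated degradation. Cells plated overnight, compound pinned in, incubated overnight at 37 deg C.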
12-LOX inh = Primary qHTS assay for inhibitors of human arachidonate 12S-lipoxygenase (ALOX12): Round 2; hit rate 1.1% among 580,000; purified 12hLO, xylenol orange hydroperoxide absorbance; AID 1671190, 2021; Potency, µM (titrated, usually from 108 µM), for the others: top-dose activity change, negative = inhibition, actives largely listed as inhibitors; also: potency is read from the fitted curve at half-maximal effect; % is scaled to controls: 0 for no effect and ±100 for the full control effect
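Hydroperoxide product was detected by ferrous iron/xylenol orange as the 573 to 405 nm absorbance ratio. Arachidonic acid at 40 uM (final) was turned over for 30 min at room temperature by 150 nM human 12hLO, pH 7.0 Hepes buffer, after 15 min compound preincubation.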
GRP78 ERSR act = qHTS for Inducers of the Endoplasmic Reticulum Stress Response (ERSR) in Human Glioma: qHTS; U87-MG GRP78 promoter luciferase reporter, 16 h; Potency, µM, without a hit: at the top dose activation, usual class: activators; hit rate 0.02% among 420,000; AID 602332, 2012; also: potency is read from the fitted curve at half-maximal effect; series mostly up to about 76 µM; % of control where 0% means no effect; nearly all actives have a fitted effect of over 35% in size
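Stably transfected U87-MG glioma cells carrying a GRP78-based luciferase sensor; 16 h compound incubation. Luminescence end-point read 10 min after Bright-Glo addition at room temperature.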
Starred values were filed as active, the others as inactive; u = inconclusive; x = no result given; [ ] = another dose, or the depositor's remark. Unless noted, calls follow the shape of the dose curve; as a rule, active = well fitted curve in the direction sought with a large enough effect; inconclusive = small, poorly fitted or top-dose-only effect, or another doubt; inactive = no such curve, though single readings can be large; an effect the other way counts as inactive or inconclusive.

SMILES	TRPML1 agonist	TRPML1 blocker	Vif-APOBEC3F blk	Vif-APOBEC3G blk	12-LOX inh	GRP78 ERSR act
O=C(O)Cc1sc(Nc2cccc3ccccc23)nc1-c1ccc(Cl)cc1	-1	7	-17%	-6%	45µM*	-4%
COC(=O)N1CCc2c(sc(NC(=O)C3COc4ccccc4O3)c2C(N)=O)C1 (stereo not drawn)	2	-15	-10%	u	18µM*	3%
Cn1c(NCc2ccccc2)nc2c1c(=O)n(Cc1ccc(Cl)c(Cl)c1)c(=O)n2C	x	x	x	x	-24%	x
Cc1cc(Cl)ccc1NC(=S)NCCC(c1ccccc1)c1ccccc1	2	-12	6%	2%	u	-9%
CC(=O)c1ccc(CC(=O)O)s1	x	x	x	x	-70%	x
Cn1c(=O)c2cc(NC(=O)Cc3ccccc3F)ccc2n1-c1ccc(C(C)(C)C)cc1	63*	x	x	-20%	-5%	1%
C/C=C/Cn1c(SCCCCCC)nc2c1c(=O)[nH]c(=O)n2C	x	x	x	x	-52%	x
CN(CCC#N)c1ccc(/C=N/NC(N)=S)cc1	x	x	x	x	18µM*	x
CC(NC(=O)CN1CSCC1=O)c1ccc(F)cc1 (stereo not drawn)	x	x	x	x	35%	x
C(=N\NC1=Nc2cccc3cccc1c23)/c1ccccn1	3	-1	-8%	-1%	-20%	4%
CCCOC(=O)c1cc(-c2ccc(/C=C3/C(=O)N(C)C(=O)C(C#N)=C3C)o2)ccc1Cl	-1	-15	7%	-1%	x	-2%
CC(C)(Oc1ccc(Cl)cc1)C(=O)NC1=NN(c2ccccc2)C(=O)C1	2	-13	-3%	-6%	50µM*	-3%
CCOc1ncccc1C(=O)OCc1nnc(-c2ccc(Cl)cc2)o1	x	x	x	x	-62%	x
c1ccc(N2CCN(c3nc(N4CCOCC4)c4nccnc4n3)CC2)cc1	x	x	x	x	-2%	x
Cc1ccccc1OCc1n[nH]c(=S)n1Cc1ccccc1	1	0	-4%	4%	50µM*	-2%
O=C(CSc1ccccc1Cl)N1CCNC1=O	x	x	x	x	-6%	x
C=C(C)C1CC=C(C)/C(=N\NC(=S)Nc2ccc(C)cc2)C1 (stereo not drawn)	1	18	0%	u	22µM*	-3%
Cc1cc(C)cc(C(=O)NC(=S)Nc2ccc(-c3cc4ccccc4oc3=O)cc2)c1	0	-6	u	1%	10µM*	-14%
CCOC(=O)c1ccc(N2C(=O)c3n[nH]c(-c4ccco4)c3C2c2cccc([N+](=O)[O-])c2)cc1 (stereo not drawn)	1	-19	-32%	-27%	32µM*	-2%
Oc1ccc(-n2nnnc2SCc2ncc(-c3ccc(Cl)cc3)o2)cc1	x	x	x	x	32µM*	x
Cn1cc(/C=C/c2cc[n+](C)cc2)c2cc(F)ccc21	12	14	u	u	x	1%
O=C(/C=C/c1ccc(Cl)cc1)c1cc(Cl)cc(Cl)c1O	x	x	x	x	3.5µM*	x
Cc1nc2cc(NC(=O)CC3(C(=O)O)CCCC3)ccc2o1	x	x	x	x	14%	x
CC(C)c1ccc(S(=O)(=O)/N=C2\C=C(NS(=O)(=O)c3ccccc3)C(=O)c3ccccc32)cc1	4	6	-10%	-4%	35µM*	3%
CCOC(=O)C1=C(C)OC(N)=C(C#N)C1c1ccc(C(F)(F)F)cc1 (stereo not drawn)	x	x	x	x	16µM*	x
SMILES	TRPML1 agonist	TRPML1 blocker	Vif-APOBEC3F blk	Vif-APOBEC3G blk	12-LOX inh	GRP78 ERSR act
Cn1nc(C(=O)Nc2ccccc2C(=O)NCC(F)(F)F)c2ccccc2c1=O	x	x	x	x	27%	x
Cc1ccc(C(=O)NC2(O)C(=O)c3ccccc3C2=O)cc1C	1	6	1%	-1%	20µM*	9%
Cc1ccc(SCc2cc(=O)c3c(=O)n(-c4ccccc4)[nH]c3[nH]2)cc1	2	19	4%	-5%	35µM*	-5%
CCOc1ccc(C=Nc2ccc(N(C)C)cc2)cc1	x	x	x	x	32µM*	x
COc1cccc(NC(=O)NC[C@H]2O[C@@H](CO)[C@@H](O)[C@H]2N2CCN(c3ccccc3OC)CC2)c1	x	x	x	x	18µM*	x
CN(C(=O)COC(=O)c1cc2ccccc2cc1O)c1c(N)n(Cc2ccccc2)c(=O)[nH]c1=O	1	-11	11%	-1%	u	1%
CNc1nc(-c2ccc(S(=O)(=O)N3CCCCC3)cc2)cs1	0	-12	-15%	-18%	u	4%
CNC(=O)C1CCN(Cc2cccc(C(F)(F)F)c2)CC1	x	x	x	x	50%	x
Cc1ccc(Nc2nc(-c3ccc(C)cc3)c(CC(=O)O)s2)cc1	1	54	u	-20%	40µM*	3%
C/C(=C\C=C\c1ccco1)C(=O)c1ccc(Br)cc1	x	x	x	x	2µM*	x
CCN1/C(=C/C=C2/SC(=Nc3cccc4ncccc34)N(C)C2=O)Sc2ccccc21	6	19	3.5µM*	-22%	u	-2%
CCOC(=O)c1ccc(N=c2ssnc2Cl)cc1	0	27	u	4%	2.2µM*	5%
O=C(CCN1C(=O)/C(=C/c2ccc(Cl)cc2)SC1=S)Nc1cccc(C(=O)O)c1	0	2	-3%	3%	-27%	-1%
CC(=O)C1=C(C)NC(SCC(=O)c2ccc(Cl)cc2)=C(C#N)C1c1ccco1 (stereo not drawn)	2	36	25µM*	u	u	2%
COc1cc(NC(=O)COc2cc(C)cc3oc(=O)cc(C)c23)cc(OC)c1	x	x	x	x	-23%	x
CCOc1ccc(C2C(C(=O)c3ccc(C)o3)=C(O)C(=O)N2c2cc(C)on2)cc1OC (stereo not drawn)	0	-7	-4%	0%	25µM*	1%
CC(C)c1ccc(/C=N/c2sc3c(c2C#N)CCCC3)cc1	x	x	x	x	-16%	x
O=c1[nH]c(/C=C/c2cccc3ccccc23)nc2ccccc12	0	-9	13µM*	u	u	3%
COc1ccc(C(=O)c2sc3nc(C)cc(-c4cccs4)c3c2N)cc1OC	52*	-21	u	u	-16%	-2%
CCCc1noc(-c2ccn3c(CNC(=O)c4ccc(C)c(F)c4)nnc3c2)n1	x	x	x	x	50µM*	x
O=C(CN1C(=O)NC(c2ccc(Cl)cc2)C2=C1COC2=O)Nc1cccc(Br)c1 (stereo not drawn)	x	x	x	x	10µM*	x
CC(C)(C)c1ccc(C(=O)N/N=C/CCc2ccccc2)cc1	x	x	x	x	11%	x
C#CCSc1nc(-c2cccs2)ccc1C#N	0	-8	2.8µM*	-24%	1%	5%
CCCCCNc1ncnc2c1CN(C1CCCNCC1)C(=O)CN2C (stereo not drawn)	x	x	x	x	-25%[6.33 µM]	x
